PubChem BioAssay (Tox21)
Values joined by “and” are separate entries in the source; they are usually repeats but may differ in a detail not shown here. Equal values may be shown once. Inconclusive results are not listed. Where a call stands in place of a potency, no number is given. Some structures have more than one record in an assay (separate samples or runs), and their calls can disagree. Active and inactive are the calls of the source. Unless noted, calls come from the whole dose curve; as a rule, active = well fitted curve in the direction sought with a large enough effect in the repeat runs; inconclusive = weak or mixed curves; inactive = no such curve, though single readings can be large; an effect the other way counts as inactive or inconclusive.

How the values were obtained:
[1] = target: Estrogen receptor beta (Homo sapiens) (UniProt Q92731); test: qHTS assay to identify small molecule agonists of the estrogen receptor beta (ER-beta) signaling pathway (AID 1259377; active = well fitted activation curve with a large enough effect in the signal ratio in the repeat runs, not every such curve was filed as active; the % refers to the signal ratio)
How it was run: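 ER-beta-UAS-bla HEK293T (GripTite) cells carrying a UAS-driven beta-lactamase reporter, in medium with 2% charcoal-stripped FBS, were exposed to compounds for 16 hr at 37C; LiveBLAzer B/G FRET substrate was then added and fluorescence read after 2 hours at room temperature.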

[2] = target: Estrogen receptor beta (Homo sapiens) (UniProt Q92731); test: qHTS assay to identify small molecule antagonists of the estrogen receptor beta (ER-beta) signaling pathway (AID 1259378; active = well fitted inhibition curve with a large enough effect in the signal ratio in the repeat runs, not every such curve was filed as active; the % refers to the signal ratio; note: potency is the fitted concentration of half-maximal effect)
How it was run: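 ER-beta-UAS-bla HEK293T cells in 2% charcoal-stripped FBS medium treated with compound plus 1nM final 17-beta-estradiol for 16 hr at 37C. Beta-lactamase reporter read by FRET substrate fluorescence after 2 hours at room temperature.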

[3] = qHTS assay to identify small molecule agonists of the androgen receptor (AR) signaling pathway in the presence of an antagonist - cell viability counter screen (AID 1259379); note: nearly all actives have a fitted effect of over 25% in size; note: potency is the fitted concentration of half-maximal effect
How it was run: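 Fluorescence from CellTiter-Fluor, added after 15 hr and read 1 hr later, gave cell viability. Cells were MDA-kb2 exposed to compounds (15 concentrations) in the presence of 3.0uM nilutamide at 37C, 0% CO2.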

[4] = qHTS assay to identify small molecule agonists of the estrogen receptor beta (ER-beta) signaling pathway - cell viability counter screen (AID 1259380); note: nearly all actives have a fitted effect of over 30% in size; note: potency is the fitted concentration of half-maximal effect
How it was run: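 Same-well viability counter screen. Cells: ER-beta-UAS-bla HEK293T, plated 6 hr before compound, in 2% charcoal-stripped FBS. Compound exposure 16 hr, 37C; viability by CellTiter-Glo luminescence after 30 min at room temperature.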

[5] = qHTS assay to identify small molecule antagonists of the estrogen receptor beta (ER-beta) signaling pathway - cell viability counter screen (AID 1259382); note: nearly all actives have a fitted effect of over 55% in size; note: potency is the fitted concentration of half-maximal effect
How it was run: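 Following a 6 hr plating period, HEK293T cells carrying a UAS-driven beta-lactamase reporter under ER-beta control received compounds and 1nM E2 (final). After 16 hr at 37C and 2 hr substrate loading, CellTiter-Glo luminescence indicated viability.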

[6] = qHTS assay to identify small molecule agonists or antagonists of the thyroid stimulating hormone receptor (TSHR) signaling pathway - wild type cell line counter screen (AID 1259384; calls by dose curve)
How it was run: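 Wild-type Hek293 cells, 800/well, 18 h at 37C, then compound with Ro20-1724 for 30 min RT. cAMP by HTRF (cAMP-d2/anti-cAMP cryptate), 1 h RT, fluorescence read. 15 concentrations, triplicates.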

[7] = target: Thyrotropin receptor (Homo sapiens) (UniProt P16473); test: qHTS assay to identify small molecule antagonists of the thyroid stimulating hormone receptor (TSHR) signaling pathway (AID 1259385; calls by dose curve; note: nearly all actives have a fitted effect of over 20% in size; note: potency is the fitted concentration of half-maximal effect)
How it was run: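 TSHR-HEK293 cells (800/well) plated 18 h, then compounds with Ro20-1724 and TSH at 1.5 ng/mL final, 30 min at room temperature. cAMP quantified by HTRF (cAMP-d2/anti-cAMP-cryptate, 1 h); 15 concentrations in triplicate.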

[8] = qHTS assay to identify small molecule agonists of the estrogen receptor alpha (ER-alpha) signaling pathway in the presence of an antagonist - cell viability counter screen (AID 1259386);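 note: cells exposed to compounds for 22 h at 37 °C before the viability read; nearly all actives have a fitted effect of over 30% in size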; note: potency is the fitted concentration of half-maximal effect
How it was run: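 Cells are starved of estrogens for 5 days in charcoal-stripped serum, seeded for 24hr and co-treated with ICI-182,780 (10.0nM final) and test compounds. After 22hr at 37C, viability is read as CellTiter-Fluor fluorescence.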

[9] = target: Progesterone receptor (Homo sapiens) (UniProt P06401); test: qHTS assay to identify small molecule agonists of the progesterone receptor (PR) signaling pathway (AID 1346784; calls by dose curve; note: nearly all actives have a fitted effect of over 30% in size)
How it was run: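 PR-UAS-bla HEK 293T cells carrying a UAS-driven beta-lactamase reporter were seeded in medium with 2% charcoal-stripped FBS, preincubated 6 hr at 37C, then exposed to compounds in DMSO for 16 hr; agonism was read by LiveBLAzer B/G FRET fluorescence.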

[10] = target: Progesterone receptor (Homo sapiens) (UniProt P06401); test: qHTS assay to identify small molecule antagonists of the progesterone receptor (PR) signaling pathway (AID 1346795; active = well fitted inhibition curve with a large enough effect in the signal ratio in the repeat runs, not every such curve was filed as active; the % refers to the signal ratio; note: potency is the fitted concentration of half-maximal effect)
How it was run: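 PR-UAS-bla HEK293T cells carrying a UAS-driven beta-lactamase reporter were plated in medium with 2% charcoal-stripped FBS and rested 6 hr at 37C. Compounds were added with 1 nM R5020 (final) for 16 hr, then FRET substrate loaded 2 hr at room temperature.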

[11] = qHTS assay to identify small molecule antagonists of the progesterone receptor (PR) signaling pathway - cell viability counter screen (AID 1346798); note: nearly all actives have a fitted effect of over 50% in size; note: potency is the fitted concentration of half-maximal effect
How it was run: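 PR-UAS-bla HEK293T cells in medium with 2% charcoal-stripped FBS were treated with compounds plus R5020 for 16 hr at 37C. Cell viability was then read by CellTiter-Glo luminescence after 30 min at room temperature in the same wells.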

[12] = qHTS assay to identify small molecule agonists of the progesterone receptor (PR) signaling pathway - cell viability counter screen (AID 1346799; calls by dose curve; note: nearly all actives have a fitted effect of over 45% in size; note: potency is the fitted concentration of half-maximal effect)
How it was run: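 PR-UAS-bla HEK293T cells, 3,000 per well in medium with 2% charcoal-stripped FBS, were preincubated 6 hr at 37C, then exposed to compounds for 16 hr; viability was read as CellTiter-Glo luminescence after 30 min at room temperature.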

[13] = qHTS assay to identify small molecule antagonists of the TGF-beta/Smad signaling pathway - cell viability counter screen (AID 1346824); note: nearly all actives have a fitted effect of over 50% in size
How it was run: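 SBE-bla HEK 293T cells, incubated overnight, then compound plus 0.25 ng/mL TGF-beta1 (stock added) for 5 hr at 37 C. Viability was read in the same wells by CellTiter-Glo luminescence after 30 min at room temperature.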

[14] = qHTS assay to identify small molecule agonists of the TGF-beta/Smad signaling pathway - cell viability counter screen (AID 1346829); note: nearly all actives have a fitted effect of over 45% in size; note: potency is the fitted concentration of half-maximal effect
How it was run: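 Tox21 qHTS format: SBE-bla HEK 293T cells treated with DMSO-dissolved compounds for 5 hr; CellTiter-Glo luminescence after 30 min at room temperature.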

[15] = qHTS assay to identify small molecule agonists of the TGF-beta/Smad signaling pathway (AID 1346859; active = well fitted activation curve with a large enough effect in the signal ratio in the repeat runs, not every such curve was filed as active; the % refers to the signal ratio; note: series mostly up to about 77 µM)
How it was run: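 HEK 293T cells stably carrying a beta-lactamase reporter driven by the Smad binding element were seeded overnight, exposed to DMSO-dissolved compounds for 5 hr at 37 C, 5% CO2, then loaded with FRET substrate for 2 hr at room temperature.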

[16] = Human pregnane X receptor (PXR) small molecule agonists, qHTS cell viability counter screen (AID 1346977); note: nearly all actives have a fitted effect of over 50% in size; note: potency is the fitted concentration of half-maximal effect
How it was run: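 PXR-Luc HepG2 cells in medium with 5% charcoal-stripped FBS were pre-incubated 5hr, then exposed to compounds for 24hr at 37C. Viability was read in the same wells by CellTiter-Fluor fluorescence, reagent added after 23hr with a 1hr incubation.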

[17] = target: Estrogen receptor (Homo sapiens) (UniProt P03372); test: qHTS assay to identify small molecule agonists of the estrogen receptor alpha (ER-alpha) signaling pathway in the presence of an antagonist (AID 1259383; calls by dose curve; note: top concentration of the series differs between compounds; nearly all actives have a fitted effect of over 15% in size)
How it was run: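 Cells are hormone-deprived for 5 days (charcoal-stripped FBS, no phenol red), plated for 24hr, spiked with 10.0nM ICI-182,780, then dosed at 15 concentrations. After 22hr at 37C, ONE-Glo luminescence reports ERE-luciferase activity.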

[18] = target: Thyrotropin-releasing hormone receptor (Homo sapiens) (UniProt P34981); test: qHTS assay to identify small molecule antagonists of the thyrotropin-releasing hormone receptor (TRHR) signaling pathway (AID 1346877; active = well fitted inhibition curve with a large enough effect in the repeat runs, not every such curve was filed as active; note: series mostly up to about 51 µM)
How it was run: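 Cells (TRHR-HEK293) are plated and kept 18 h at 37 °C/5% CO2. A calcium-sensitive dye is added for 2 h, compound follows for 5 min at room temperature, and TRH is then given at 1 nM final.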

[19] = target: Thyrotropin-releasing hormone receptor (Homo sapiens) (UniProt P34981); test: qHTS assay to identify small molecule agonists of the thyrotropin-releasing hormone receptor (TRHR) signaling pathway (AID 1346891; calls by dose curve; note: series mostly up to about 58 µM)
How it was run: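 TRHR-expressing HEK293 cells were plated 18 h at 37 °C/5% CO2, loaded with calcium dye 2 h at 37 °C, then given compound in DMSO; fluorescence was read kinetically for 3 min at 1 s intervals.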

[20] = target: Androgen receptor (Homo sapiens) (UniProt P10275); test: qHTS assay to identify small molecule agonists of the androgen receptor (AR) signaling pathway in the presence of an antagonist (AID 1259381; calls by dose curve; note: nearly all actives have a fitted effect of over 15% in size)
How it was run: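 Cells are MDA-kb2 (human breast carcinoma, MMTV-luc, AR/GR responsive). Nilutamide is present at 3.0uM final throughout; compounds are added at 15 concentrations and incubated 16hr at 37C before ONE-Glo luminescence detection.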

Chain of Progesterone receptor (Homo sapiens) (P06401 whole entry, looked up): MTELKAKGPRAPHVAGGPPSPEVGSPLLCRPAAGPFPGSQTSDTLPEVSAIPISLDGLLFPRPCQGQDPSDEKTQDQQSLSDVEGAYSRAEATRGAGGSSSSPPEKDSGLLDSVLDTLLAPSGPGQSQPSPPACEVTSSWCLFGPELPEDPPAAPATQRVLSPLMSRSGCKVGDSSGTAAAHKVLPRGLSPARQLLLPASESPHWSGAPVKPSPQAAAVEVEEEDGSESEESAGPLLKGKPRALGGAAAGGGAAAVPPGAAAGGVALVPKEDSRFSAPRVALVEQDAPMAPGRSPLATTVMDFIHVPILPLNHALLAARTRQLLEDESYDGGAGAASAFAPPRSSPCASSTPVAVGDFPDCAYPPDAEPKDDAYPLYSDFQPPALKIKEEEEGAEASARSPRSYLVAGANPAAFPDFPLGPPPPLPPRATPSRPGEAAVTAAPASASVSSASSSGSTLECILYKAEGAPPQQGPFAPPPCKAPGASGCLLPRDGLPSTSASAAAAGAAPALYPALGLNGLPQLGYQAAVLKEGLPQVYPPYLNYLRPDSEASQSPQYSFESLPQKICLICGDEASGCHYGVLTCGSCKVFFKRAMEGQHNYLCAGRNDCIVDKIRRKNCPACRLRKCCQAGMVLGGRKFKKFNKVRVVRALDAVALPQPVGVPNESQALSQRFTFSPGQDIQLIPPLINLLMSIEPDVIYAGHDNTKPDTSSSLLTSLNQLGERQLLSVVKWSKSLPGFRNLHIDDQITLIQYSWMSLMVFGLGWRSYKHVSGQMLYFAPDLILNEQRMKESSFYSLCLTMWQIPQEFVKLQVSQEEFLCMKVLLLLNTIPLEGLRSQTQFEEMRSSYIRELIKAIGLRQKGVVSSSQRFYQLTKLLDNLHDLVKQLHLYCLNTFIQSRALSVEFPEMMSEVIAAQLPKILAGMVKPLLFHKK
Chain of Estrogen receptor (Homo sapiens) (P03372 whole entry, looked up): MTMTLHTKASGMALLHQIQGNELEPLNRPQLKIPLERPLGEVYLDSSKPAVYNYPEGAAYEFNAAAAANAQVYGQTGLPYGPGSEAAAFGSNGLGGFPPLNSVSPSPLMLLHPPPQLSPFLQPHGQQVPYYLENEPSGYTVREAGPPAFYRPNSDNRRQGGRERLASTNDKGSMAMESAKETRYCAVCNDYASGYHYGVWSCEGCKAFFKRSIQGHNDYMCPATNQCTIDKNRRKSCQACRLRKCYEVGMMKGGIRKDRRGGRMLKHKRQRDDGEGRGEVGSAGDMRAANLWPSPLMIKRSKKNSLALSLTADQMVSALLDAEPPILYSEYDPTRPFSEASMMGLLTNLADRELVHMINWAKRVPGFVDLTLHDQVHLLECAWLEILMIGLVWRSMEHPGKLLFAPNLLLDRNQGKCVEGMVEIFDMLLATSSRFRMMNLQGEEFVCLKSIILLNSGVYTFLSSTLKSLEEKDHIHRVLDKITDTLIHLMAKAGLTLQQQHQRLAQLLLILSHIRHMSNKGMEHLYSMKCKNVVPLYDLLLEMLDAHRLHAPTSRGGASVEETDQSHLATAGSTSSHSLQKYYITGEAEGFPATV
Chain of Thyrotropin receptor (Homo sapiens) (P16473 whole entry, looked up): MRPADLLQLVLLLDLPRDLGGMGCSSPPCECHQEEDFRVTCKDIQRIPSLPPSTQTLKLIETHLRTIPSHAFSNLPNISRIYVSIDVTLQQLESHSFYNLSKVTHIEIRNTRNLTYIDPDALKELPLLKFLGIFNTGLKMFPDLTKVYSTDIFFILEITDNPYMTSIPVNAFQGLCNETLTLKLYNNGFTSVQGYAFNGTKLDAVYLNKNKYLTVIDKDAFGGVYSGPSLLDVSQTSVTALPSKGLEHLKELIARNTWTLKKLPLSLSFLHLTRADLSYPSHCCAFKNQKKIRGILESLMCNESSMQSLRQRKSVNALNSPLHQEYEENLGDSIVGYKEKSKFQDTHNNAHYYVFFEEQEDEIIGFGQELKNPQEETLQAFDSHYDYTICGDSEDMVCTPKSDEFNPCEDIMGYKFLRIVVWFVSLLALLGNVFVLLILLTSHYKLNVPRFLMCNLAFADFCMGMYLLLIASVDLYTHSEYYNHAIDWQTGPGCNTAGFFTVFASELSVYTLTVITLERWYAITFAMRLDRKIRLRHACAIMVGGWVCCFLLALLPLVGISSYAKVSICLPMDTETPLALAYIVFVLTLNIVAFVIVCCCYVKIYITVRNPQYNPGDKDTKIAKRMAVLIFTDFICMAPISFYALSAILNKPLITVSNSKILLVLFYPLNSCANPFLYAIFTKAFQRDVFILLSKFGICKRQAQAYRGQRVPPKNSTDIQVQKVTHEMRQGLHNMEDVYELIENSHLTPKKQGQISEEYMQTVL
Chain of Thyrotropin-releasing hormone receptor (Homo sapiens) (P34981 whole entry, looked up): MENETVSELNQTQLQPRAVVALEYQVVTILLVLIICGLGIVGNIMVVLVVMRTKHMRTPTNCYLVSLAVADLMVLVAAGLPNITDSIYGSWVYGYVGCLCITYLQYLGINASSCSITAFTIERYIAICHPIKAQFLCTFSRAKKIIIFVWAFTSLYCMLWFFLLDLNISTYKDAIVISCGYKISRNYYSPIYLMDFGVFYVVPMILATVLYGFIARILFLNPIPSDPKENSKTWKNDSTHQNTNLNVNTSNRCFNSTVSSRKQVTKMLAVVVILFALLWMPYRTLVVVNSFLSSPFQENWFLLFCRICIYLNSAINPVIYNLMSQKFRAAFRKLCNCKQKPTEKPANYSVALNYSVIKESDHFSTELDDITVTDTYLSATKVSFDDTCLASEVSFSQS
Chain of Estrogen receptor beta (Homo sapiens) (Q92731 whole entry, looked up): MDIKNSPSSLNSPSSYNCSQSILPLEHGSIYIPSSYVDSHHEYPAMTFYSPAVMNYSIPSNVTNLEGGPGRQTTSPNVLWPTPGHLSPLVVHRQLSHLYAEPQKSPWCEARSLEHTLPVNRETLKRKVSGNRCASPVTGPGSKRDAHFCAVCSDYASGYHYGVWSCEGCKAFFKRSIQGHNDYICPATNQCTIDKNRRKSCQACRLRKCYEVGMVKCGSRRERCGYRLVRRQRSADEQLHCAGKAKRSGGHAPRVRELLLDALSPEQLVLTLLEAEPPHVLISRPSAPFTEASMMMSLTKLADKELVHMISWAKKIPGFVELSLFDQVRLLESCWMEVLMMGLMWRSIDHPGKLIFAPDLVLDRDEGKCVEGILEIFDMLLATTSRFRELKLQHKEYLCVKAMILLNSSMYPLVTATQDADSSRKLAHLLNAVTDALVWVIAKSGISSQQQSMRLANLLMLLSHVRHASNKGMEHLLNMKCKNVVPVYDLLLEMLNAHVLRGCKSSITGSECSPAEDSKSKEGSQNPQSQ
Chain of Androgen receptor (Homo sapiens) (P10275 whole entry, looked up): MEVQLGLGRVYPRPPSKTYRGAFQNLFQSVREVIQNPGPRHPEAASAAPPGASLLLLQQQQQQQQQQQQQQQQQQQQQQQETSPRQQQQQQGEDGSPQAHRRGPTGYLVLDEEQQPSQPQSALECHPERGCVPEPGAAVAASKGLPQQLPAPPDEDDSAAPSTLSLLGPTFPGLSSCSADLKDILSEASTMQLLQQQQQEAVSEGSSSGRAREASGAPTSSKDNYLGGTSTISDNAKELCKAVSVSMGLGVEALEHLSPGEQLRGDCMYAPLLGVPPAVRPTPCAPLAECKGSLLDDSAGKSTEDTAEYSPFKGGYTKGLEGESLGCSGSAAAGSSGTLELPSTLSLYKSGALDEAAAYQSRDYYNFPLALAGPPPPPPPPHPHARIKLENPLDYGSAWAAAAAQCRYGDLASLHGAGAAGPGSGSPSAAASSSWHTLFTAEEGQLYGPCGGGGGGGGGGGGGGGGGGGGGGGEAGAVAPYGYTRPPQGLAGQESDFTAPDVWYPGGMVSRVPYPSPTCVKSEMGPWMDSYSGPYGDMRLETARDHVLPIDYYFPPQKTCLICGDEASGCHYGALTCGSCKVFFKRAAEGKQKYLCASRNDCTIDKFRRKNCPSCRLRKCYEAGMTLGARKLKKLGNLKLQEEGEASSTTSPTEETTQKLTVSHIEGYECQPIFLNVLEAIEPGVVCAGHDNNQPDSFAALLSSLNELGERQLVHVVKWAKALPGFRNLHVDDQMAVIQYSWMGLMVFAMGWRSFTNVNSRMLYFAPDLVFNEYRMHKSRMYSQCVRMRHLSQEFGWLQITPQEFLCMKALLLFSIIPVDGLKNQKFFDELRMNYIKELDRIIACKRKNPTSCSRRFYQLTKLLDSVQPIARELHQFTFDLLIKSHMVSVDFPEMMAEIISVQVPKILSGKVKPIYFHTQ

| Compound | Potency [1] | Potency [2] | Potency [3] | Potency [4] | Potency [5] | outcome [6] | Potency [7] | Potency [8] | Potency [9] | Potency [10] | Potency [11] | Potency [12] | Potency [13] | Potency [14] | outcome [15] | Potency [16] | Potency [17] | Potency [18] | Potency [19] | Potency [20] |
| --- | --- | --- | --- | --- | --- | --- | --- | --- | --- | --- | --- | --- | --- | --- | --- | --- | --- | --- | --- | --- |
| Clc1ccc(COC(Cn2ccnc2)c2ccc(Cl)cc2Cl)cc1 (stereo unspecified) | inactive | 13.3 µM (active) | 50.8 µM (active) and 60.9 µM (active) and inactive | 57 µM (active) and 30.5 µM (active) and 11.9 µM (active) | 50.8 µM (active) and 27.2 µM (active) and 26.6 µM (active) | inactive | 57 µM (active) and 68.3 µM (active) | 50.8 µM (active) and 68.3 µM (active) and inactive | inactive | 5.31 µM (active) | 18 µM (active) and 27.2 µM (active) and 6.68 µM (active) | 45.3 µM (active) and 15.3 µM (active) and 5.96 µM (active) | inactive | 40.7 µM (active) | inactive | 45.3 µM (active) and 48.4 µM (active) and 26.6 µM (active) | – | – | – | – |
| BrCBr | inactive | inactive | inactive | inactive | inactive | inactive | inactive | inactive | inactive | inactive | inactive | inactive | inactive | inactive | inactive | inactive | inactive | inactive | inactive | – |
| N#Cc1ccccc1Cl | inactive | inactive | inactive | inactive | inactive | inactive | inactive | inactive | inactive | inactive | inactive | inactive | inactive | inactive | inactive | inactive | – | inactive | inactive | – |
| C=COCCCl | inactive | inactive | inactive | inactive | inactive | inactive | – | inactive | inactive | – | inactive | inactive | inactive | inactive | inactive | inactive | inactive | inactive | inactive | inactive |
| COCC(=O)N(c1c(C)cccc1C)[C@H](C)C(=O)OC | inactive | inactive | inactive | inactive | inactive | inactive | inactive | inactive | inactive | inactive | inactive | inactive | – | inactive | inactive | inactive | inactive | inactive | inactive | – |
| N#Cc1ccccc1N | inactive | inactive | inactive | inactive | inactive | inactive | inactive | inactive | – | – | inactive | inactive | inactive | inactive | inactive | inactive | inactive | inactive | inactive | inactive |
| NNC(=O)c1ccccc1 | inactive | inactive | inactive | inactive | inactive | inactive | inactive | inactive | inactive | inactive | inactive | inactive | inactive | inactive | inactive | inactive | inactive | inactive | inactive | – |
